Assay in all cases: NCI-60 one-dose screen, 48 h (100 = growth as untreated, 0 = no growth, -100 = all killed)
Details in all cases: 10 µM unless noted

Assay [1] deals with NCI-H23 lung.
Assay [2] deals with NCI-H226 lung.
The subject of assay [3] is NCI-H322M lung.
In assay [4] the test system is HOP-62 NSCLC.
Assay [5] has as its system NCI-H460 lung.
In assay [6] the test system is HOP-92 NSCLC.
In assay [7] the test system is NCI-H522 lung.
Assay [8] deals with A549/ATCC NSCLC.
For assay [9], the system named is 786-0 renal.
Assay [10] relates to COLO 205 colon.
Assay [11] deals with DU-145 prostate.
The subject of assay [12] is K-562 leukemia.
The subject of assay [13] is MALME-3M melanoma.
In assay [14] the test system is MDA-MB-231 breast.
Assay [15] concerns RXF 393 renal.
The test system of assay [16] is SF-268 CNS.
Assay [17] relates to SF-295 CNS.
The subject of assay [18] is SF-539 CNS.
Assay [19] deals with UACC-257 melanoma.
For assay [20], the system named is M14 melanoma.

This is part of a sample that, as a whole, favours compounds with a hit. Of some 83,000 tested, about 20% had one in any assay.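 For each line, cells grew in 96-well plates with the test compound present at a single concentration for 48 hours.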 Values without a mark were called inactive. Activity calls are given as the source filed them. Rule for the calls: active = growth percent below 10; inactive = the rest.

`Cc1ccc(C)c(NC2=C(Cl)C(=O)c3nc(C)ccc3C2=O)c1`: the growth is -38% (active) in [1]; 10.5% in assay [2]; 24.2% in assay [3]; 7.19% (active) in assay [4]; 48.9% in [5]; -13.8% (active) in [6]. In addition, the growth is -35.9% (active) in assay [7]; 31% in [8]; 4.67% (active) in [9]; 107% in assay [10]; -76.4% (active) in assay [11]; 1.06% (active) in assay [12]. In addition, the growth is -52.4% (active) in assay [13]; -14.5% (active) in assay [14]; -43.5% (active) in assay [15]; -1.66% (active) in assay [16]; -24.1% (active) in assay [17]; -95.1% (active) in assay [18]. For the same molecule, the growth in assay [19] is -87.7% (active); in assay [20], -55.8% (active).
For the molecule `CC1=Cc2ccccc2OC12C=Cc1ccccc1O2` (stereo not given), the growth was 86.5% in assay [1]; 91.7% in assay [2]; 89.7% in assay [3]; 89.5% in assay [4]; 104% in assay [5]; 98.6% in [6]. Further, the growth in [7] was 97.2%; in assay [8], 104%; in [9] it was 105%; in assay [10], 110%; in assay [11] it was 119%; in assay [12], 92.3%. Also, the growth in [13] was 98.7%; in [14], 89.8%; in assay [15], 97.8%; in [16], 98.8%; in assay [17], 97.2%; in assay [18], 97.8%. Moreover, the growth in assay [19] is 114%; in assay [20], 107%.
Consider `Cc1ccc(C(=O)Nc2ccc(CNCCN3CCOCC3)c(C(F)(F)F)c2)cc1C#Cc1cnc2cccnn12`, for which the growth is 21.5% in assay [1]; 20.5% in assay [2]; 47.9% in assay [3]; 15.4% in [4]; 18.9% in assay [5]; -11.9% (active) in assay [6]. Further, the growth in assay [7] is 4.82% (active); in [8], 19.2%; in [9] it was 14.2%; in assay [10] it was -18.8% (active); in assay [11], 33.5%; in assay [12] it was 5.07% (active). Besides, the growth in [13] was -44.6% (active); in [14], -18.5% (active); in assay [15], -54.2% (active); in assay [16] it was 15.6%; in assay [17] it was -24.7% (active); in assay [18] it was -69.3% (active). Besides, the growth in assay [19] is -45.3% (active); in [20] it was -7.89% (active).
In the case of `C[C@]12CC[C@H]3[C@@H](CC=C4C[C@@H](O)CC[C@@]43C)[C@@H]1CC[C@@H]2[C@](C)(O)CCc1cccnc1`, the growth in assay [1] is 52.5%; in [2], 73.4%; in assay [3] it was 79.5%; in assay [4], 61.3%; in assay [5], 63.5%; in assay [6], 66.8%. Besides, the growth in assay [7] is 36.6%; in assay [8], 70.1%; in assay [9] it was 80.8%; in assay [10], 70.8%; in assay [11], 53.5%; in assay [12] it was 26.4%. The growth in assay [13] is 47%; in assay [14], 77.2%; in assay [15], 66.4%; in assay [16] it was 70.7%; in assay [17], 45%; in [18], 66.2%. For the same molecule, the values for the growth in [19] and in assay [20] were 53.8% and 85.6%, respectively.
In the case of `C=CCSC1=NC2C(N(CC)C(=O)N2CC)N1/N=C/C=C/c1ccccc1OC` (stereo not given), the growth in [1] was 84%; in assay [2], 78.3%; in assay [3], 102%; in [4] it was 80.7%; in assay [5], 84.3%; in [6], 68.4%. For the same molecule, the growth was 57.2% in [7]; 69.8% in [8]; 98.5% in [9]; 83.1% in assay [10]; 92.2% in assay [11]; 28% in assay [12]. The growth in [13] is 72.2%; in assay [14], 82.5%; in assay [15], 79.3%; in assay [16], 89.2%; in assay [17] it was 58.5%; in [18], 78.1%. In addition, the growth in assay [19] is 83%; in assay [20], 72.6%.
In the case of `C#CCN(C)CCCOc1ccc(NCc2ccc(C(=O)NO)cc2)cc1Cl`, the growth in assay [1] was 21.3%; in [2] it was 46.6%; in assay [3], 31.8%; in assay [4] it was 24.8%; in [5] it was 24.8%; in assay [6], -5.78% (active). Also, the growth was 13.7% in [7]; 20% in [8]; 38.9% in assay [9]; 3.71% (active) in assay [10]; 25.7% in assay [11]; 15.5% in assay [12]. In addition, the growth in [13] is 16.9%; in [14], 35.8%; in assay [15], -3.35% (active); in assay [16], 30.3%; in assay [17], 0.985% (active); in assay [18] it was 23.9%. In addition, the growth in assay [19] is 10.3%; in assay [20], 29%.
For `Cn1cc(-c2nn3cc(-c4ccncc4)nc3s2)c2cc(F)ccc21`, the growth was 82% in [1]; 83.5% in assay [2]; 87.9% in assay [3]; 79.6% in assay [4]; 65.8% in assay [5]; 49.2% in [6]. Besides, the growth was 86.9% in assay [7]; 94.9% in assay [8]; 89.6% in assay [9]; 55% in assay [10]; 90.8% in assay [11]; 19.7% in assay [12]. Moreover, the growth in assay [13] was 65.5%; in [14], 63.3%; in assay [15], 88%; in [16], 94.8%; in [17] it was 96.7%; in assay [18], 87%. The figures for the growth in [19] and in assay [20] were 111% and 93.4%, respectively.
